LASV entry inh = Lassa virus entry inhibition; Potency, µM (titrated, usually from 37.9 µM), most hits filed as inhibitors; 300,000 compounds, 1.2% hits; Lassa virus pseudotype entry inhibition, cell reporter; calls by dose curve; tested in HEK293 cells; further: nearly all actives have a fitted effect of over 50% in size
Vaccinia mCherry = vaccinia inhibition (mCherry reporter) | Vaccinia virus mCherry reporter infection, fluorescence | Potency, µM (doses to about 36.5 µM), hits mostly inhibitors | 310,000 compounds, 0.63% hits | AID 720579; calls by dose curve; tested in A549 cells; further: nearly all actives have a fitted effect of over 35% in size
HCMV inh = human cytomegalovirus inhibition; HFF cells, HCMV-luciferase reporter, 72 h; stronger effect = lower value; activity change, negative = inhibition, % at 57.5 µM; 410,000 compounds, 4.5% hits; AID 1259415; in the data active means activity change below about -60%; inconclusive means no clear call, values can overlap the other calls; inactive means above about -39%
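Two compound doses tested in HFFs infected with HCMV-luciferase, MOI 1 PFU/cell, 72 h at 37C. Lysate luminescence read with OneGlo; data normalized against buffer-only and 10uM Salinomycin inhibitor controls.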
Marburg entry inh = blocks Marburg virus binding to or entry into cells; Marburg virus pseudotyped entry inhibition, cell reporter; Potency, µM (top dose mostly 37.8 µM), usual class: inhibitors; 300,000 compounds, 1.8% hits; AID 540276; calls by dose curve; tested in HEK293 cells
HCV inhibitor = HCV inhibition; AID 651820; Huh7.5.1 HCVcc-Cre infection, luciferase reporter, 44 h; Potency, µM (titrated, usually from 41.8 µM), actives largely listed as inhibitors; 340,000 compounds, 3.4% hits; active means well fitted inhibition curve with a large enough effect; inconclusive means small, poorly fitted or top-dose-only effect, or another doubt; inactive means no such curve, though single readings can be large or run the other way
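Seed cells (1,000/well) for 4 h; treat with compound and infect with HCVcc-Cre, moi about 0.5. Incubate 44 h, then detect luciferase activity.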
VACV Venus inh = vaccinia inhibition (Venus reporter); Potency, µM (titrated, usually from 36.5 µM), actives largely listed as inhibitors; Vaccinia virus Venus reporter expression, fluorescence; 330,000 compounds, 0.46% hits; calls by dose curve; tested in A549 cells; further: nearly all actives have a fitted effect of over 30% in size
A number is an active result; i = inactive; ? = inconclusive; nt = no result shown; [ ] = dose if it differs, or a comment. Hits are enriched below; roughly 7.8% of the tested compounds scored in any of these assays.

SMILES | LASV entry inh | Vaccinia mCherry | HCMV inh | Marburg entry inh | HCV inhibitor | VACV Venus inh
CC12C(=O)OC(=O)C1(C)C1CCC2O1 (stereo not drawn) | 2.9µM | i | nt | 3.3µM | nt | i
Cc1c(/C=N/NC(=O)c2ccc(O)cc2)c2ccccn2c1C(=O)c1ccc(F)cc1 | 11µM | i | i | ? | ? | ?
CCc1ccc(/C=C(/C#N)C(N)=S)cc1 | i | i | i | ? | i | i
CNC(=S)N(C)/N=C1/C(=O)N(Cc2c(Cl)cccc2Cl)c2ccccc21 | ? | i | i | ? | 13µM | i
Nc1ccc(Cn2ccc3c4c(N)nc(N)nc4ccc32)cc1 | ? | 0.355µM | -99.5 | ? | ? | ?
OCCCNCc1cc2cc3c(cc2nc1N1CCN(c2cccc(Cl)c2)CC1)OCO3 | nt | i | nt | nt | nt | i
O=C(NC1CCCCC1)O[C@H]1CC[C@@]23CCCN2C(=O)CCC[C@H]3[C@H]1Cc1ccccc1 | nt | nt | i | nt | nt | nt
Cc1c(C(c2ccc(C(=O)O)cc2)c2c(C)n(C)n(-c3ccccc3)c2=O)c(=O)n(-c2ccccc2)n1C | ? | i | i | i | 3.5µM | i
COc1ccc(C(=O)Nc2ccc(S(=O)(=O)N3CCc4ccccc43)cc2)cc1 | 13µM | ? | -90 | ? | 11µM | i
CNC(=S)N1CCc2cc(OC)c(OC)cc2C1COc1ccc(OC)cc1 (stereo not drawn) | ? | i | i | ? | i | i
Clc1ccc2c(ccc[n+]2CCc2ccccc2)c1 | nt | i | nt | nt | nt | i
O=S(=O)(Nc1cccc(-c2ccc(N3CCCC3)nn2)c1)c1ccc(F)c(C(F)(F)F)c1 | i | i | i | nt | nt | i
Cc1cnc(C)c(-c2cccc3c2OC(CNC(=O)C2(c4ccc(Cl)cc4)CC2)C3)n1 (stereo not drawn) | nt | i | nt | nt | nt | i
O=C(CCN1C(=O)C2CCCCC2C1=O)Nc1nc2ccc(F)cc2s1 (stereo not drawn) | 11µM | i | i | ? | i | i
COc1cc(/C=N/NC(=O)c2cc(-c3ccccc3)sc2N)cc(OC)c1OC | 16µM | i | i | ? | ? | i
COc1ccccc1CNC(=O)c1cnc2ccccn2c1=O | nt | i | i | nt | i | i
CCCCCCCCCCCCCCCC(O)C(N)CO (stereo not drawn) | i | i | -98.3 | i | i[8.37 µM] | i
COc1ccc(CC(=O)NO)cc1OC | nt | i | nt | nt | nt | i
CCCCNC(=S)N1CCn2cccc2C1c1ccc(F)cc1 (stereo not drawn) | 12.6µM | i | i | 6.31µM | i | i
Cc1cc2n(n1)CCCN2C(=O)Nc1ccc(Cl)cc1 | i | i | i | nt | nt | i
COc1ccc(CN2CCN(C(C)=O)CC2)cc1OC1CCN(C(=O)c2ccc3[nH]c(C)c(C)c3c2)CC1 | nt | i | nt | nt | nt | i
COc1ccccc1N=c1scc(-c2ccc(S(=O)(=O)N3CCCC3)cc2)n1C | ? | i[7.34 µM] | -97 | nt | nt | ?
CCC1CCCCN1CCCNC(=O)c1ccc2c(c1)N(Cc1ccccc1)C(=O)c1ccccc1S2(=O)=O (stereo not drawn) | i | i | ? | ? | nt | i
O=C(COc1ccccc1F)NC1CC(=O)N(c2ccc3c(c2)OCCO3)C1 (stereo not drawn) | ? | i | i | nt | nt | i
CCCC(=O)NNC(=O)CCC(=O)NCc1ccccc1 | i | nt | i | i | i | nt
SMILES | LASV entry inh | Vaccinia mCherry | HCMV inh | Marburg entry inh | HCV inhibitor | VACV Venus inh
COc1ccc(NC(=O)c2cc([N+](=O)[O-])ccc2N2CCNCC2)cc1 | i | i | i | i | i | i
CCCOc1ccc(CSC(=N)N)cc1C(=O)OC | i | i | i | i | i | i
c1ccc(-c2nc(-c3cccs3)c(NC3CCCCC3)o2)cc1 | nt | nt | nt | i | nt | nt
CCOc1cc(-c2noc(CCCC(N)=O)n2)cc(Br)c1OC | i | nt | i | i | ? | nt
FC(F)(F)c1cccc(/C=N/NC(=S)NC2CCCCC2)c1 | ? | i | -95.1 | ? | i | i
Cc1cc(NC(=O)CSc2ccccc2)no1 | i | i | -102.1 | ? | i | ?
CC1=Nc2cc(C(=O)NCC3CCCO3)ccc2Sc2ccc(C)cc21 (stereo not drawn) | nt | nt | -72 | nt | i | nt
Nc1nc(Cl)cc(-c2ccccc2)n1 | i | i | i | ? | i | i
